# Screens from PubChem BioAssay.
# DT40 TDP1 CPT = DT40-hTDP1 cell growth loss with CPT; chicken DT40 Tdp1-/-;hTDP1 cells + 20 nM CPT, ATP luminescence, 48 h; Potency, µM (doses to about 46.2 µM), usual class: inhibitors; 420,000 tested, 12% active; AID 686979; note: nearly all actives have a fitted effect of over 55% in size
#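 Chicken DT40 Tdp1-/- cells complemented with human TDP1, 400 cells/well, exposed to compounds plus 20 nM camptothecin for at least 48 h at 37 C; viability read as ATP content by CellTiter-Glo luminescence.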
# TDP1 block = blocks human tyrosyl-DNA phosphodiesterase 1; Q9NUW8; recombinant TDP1, AlphaScreen DNA substrate cleavage; Potency, µM (top dose mostly 130 µM), hits mostly inhibitors; 350,000 tested, 0.28% active; note: nearly all actives have a fitted effect of over 40% in size
#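 Recombinant human Tdp1 (E. coli-expressed, 1 nM final) preincubated with compounds 15 min at room temperature, then 5'-biotin/3'-phosphotyrosine-FITC DNA substrate (15 nM final) added for 5 min. AlphaScreen beads (10 ug/ml final) added 10 min; cleavage lowers signal.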
# TDP1 cell noCPT = qHTS for Inhibitors of human tyrosyl-DNA phosphodiesterase 1 (TDP1): qHTS in cells in absence of CPT; AID 686978, 2013; Potency, µM (doses to about 46.2 µM), usual class: inhibitors; DT40 Tdp1-/- hTDP1 cells, no CPT, ATP luminescence, 48 h; 420,000 tested, 15% active; note: nearly all actives have a fitted effect of over 55% in size
#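 Compound effects on proliferation are scored in DT40 Tdp1-/-;hTDP1 cells in the absence of CPT. ATP levels (CellTiter-Glo luminescence) are recorded after a ≥48 hr, 37 °C incubation.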
# ClpP mod = qHTS Assay for Activators of ClpP; purified B. subtilis ClpP, FRET peptide cleavage, 20 min; Potency, µM (titrated, usually from 57.5 µM); 340,000 tested, 1.9% active; active = well fitted falling curve with a large enough effect; inconclusive = small, poorly fitted or top-dose-only effect; inactive = no such curve, though single readings can be large or run the other way; note: the source files actives as falling curves though it sought activators and does not explain the sign; nearly all actives have a fitted effect of over 65% in size
# Target sequence (P80244 whole entry, looked up): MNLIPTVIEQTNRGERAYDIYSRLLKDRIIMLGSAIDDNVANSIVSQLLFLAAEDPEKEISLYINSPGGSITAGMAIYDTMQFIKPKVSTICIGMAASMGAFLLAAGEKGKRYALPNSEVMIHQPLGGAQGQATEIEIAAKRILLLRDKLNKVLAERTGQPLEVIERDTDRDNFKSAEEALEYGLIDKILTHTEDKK
#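 FRET quenching reversal measured ClpP activation: 10 microg/mL B. subtilis ClpP at pH 8 with the FRET-FV decapeptide, read at 430 nm after 320 nm excitation. The 20-min minus 0-min signal was scaled between DMSO/no-enzyme wells and ADEP (5.8 microM final).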
# A number is an active result; – = inactive; ? = inconclusive; · = no result given; [ ] = another dose, or the depositor's remark. Most compounds without a hit are left out; they make up all but 17% or so of the library. Unless noted, calls come from the whole dose curve; as a rule, active = well fitted curve in the direction sought with a large enough effect; inconclusive = small, poorly fitted or top-dose-only effect, or another doubt; inactive = no such curve, though single readings can be large; an effect the other way counts as inactive or inconclusive.
SMILES,DT40 TDP1 CPT,TDP1 block,TDP1 cell noCPT,ClpP mod
CCC(=O)N1CCc2cc(S(=O)(=O)NC(CC(C)C)C(=O)Nc3cccc(C)c3C)ccc21 (centres undefined),–,–,–,–
COc1cc(CNCCc2ccccc2)cc(Br)c1OCC(=O)Nc1ccccc1C,?,–,26µM,–
CCN1CCN(c2nc(-c3ccccc3Cl)nc3ccccc23)CC1,–,·,?,–
CCOc1ccc(CNC(=O)Cn2cc3c(n2)-c2c(oc(C(=O)N4CCOCC4)c2C)CC3)cc1,?,–,21µM,–
CCc1ccc(NC(=O)c2cccnc2)cc1,–,–,–,–
CCOc1ccc(NC(=O)C2CCCN(S(=O)(=O)c3c(C)noc3C)C2)cc1 (centres undefined),–,–,?,·
COc1ccc(NC(=O)Nc2ccc(F)cc2F)c(C)c1,?,–,?,–
COc1cc(=O)n2c(c1C(=O)NC(C)c1ccco1)CCN(C(=O)c1ccc3c(c1)OCCO3)CC2 (centres undefined),–,·,–,·
C/C(=N\NC(=O)C1CCCN(S(=O)(=O)c2ccccc2)C1)c1ccncc1 (centres undefined),–,–,–,–
Cn1nc(C(=O)NC2CCCCC2)c2c1-c1ccccc1SC2,26µM,·,?,–
COc1ccccc1NC(=O)CN(Cc1ccco1)C(=O)c1cncc(Br)c1,–,–,–,–
O=C(Nc1ccccc1O)c1ccc(NC(=O)C2CC2)cc1,11.6µM,–,11.6µM,–
COc1cc(CN2CCCC(n3cc(C(=O)N4CCCCC4)nn3)C2)cc(OC)c1 (centres undefined),?,·,23.1µM,·
Fc1ccc(-n2ncc3c(N4CCCCCC4)ncnc32)cc1,12µM,–,?,–
C=CCN1CCc2nc(N)sc2CC1,–,–,–,–
CCOC(=O)C1CCN(C(=O)c2c(C)oc3c2C(=O)c2ccccc2C3=O)CC1,5.2µM,–,7.3µM,–
COc1ccc(OCC(=O)Nc2cccc3ncccc23)cc1,?,–,–,–
CCn1c(C(=O)NCc2ccccc2OC)cc2sccc21,?,–,?,–
COc1ccccc1C1=Nn2c(nnc2-c2ccccc2OC)SC1,·,–,·,·
CCc1ccc(-c2csc(NC(=O)c3cccnc3)n2)cc1,?,–,16µM,–
COc1ccc(OC)c(NC(=O)COC(=O)CSc2ccc(Cl)cc2)c1,–,–,–,–
O=S(=O)(c1ccc(F)cc1)N1CCC2(CC1)OCCN2S(=O)(=O)c1cccs1,?,–,?,·
C=CCc1c(C)nc(SC)nc1Nc1ccc(C)cc1,9.2µM,–,20.6µM,–
O=C1N[C@@H](c2ccccc2)COC(=O)[C@@H](Cc2ccc(F)cc2)CC/C=C/C[C@@H]1CC(=O)N(CCO)Cc1ccccc1,13µM,–,18µM,–
Cc1nn(C)c(C)c1NC(=O)COc1ccc(Cl)cc1,6.5µM,–,2.6µM,–
SMILES,DT40 TDP1 CPT,TDP1 block,TDP1 cell noCPT,ClpP mod
CSCCC(NC(=O)c1ccc([N+](=O)[O-])cc1Cl)C(=O)OCC(=O)C12CC3CC(CC(C3)C1)C2 (centres undefined),?,–,?,–
COc1ccccc1C(=O)NCCC(=O)NCC1COc2ccccc2O1 (centres undefined),–,–,?,–
COc1cccc(NC(=O)c2csc3c2CCCCC3)c1,20.6µM,–,16.4µM,–
Cc1cc(C)n2c(Nc3ccc4c(c3)OCCO4)c(CC(C)C)nc2n1,21µM,·,12µM,–
Cc1ccc(-n2c3nc(=O)[nH]c(=O)c-3cc3c(C)nn(-c4ccccc4)c32)cc1Cl,–,–,–,–
Cc1ccc(-c2nc3ccc(C)cn3c2Cc2cccc(Cl)c2)cc1,?,·,?,–
O=C1CCCC2=C1C1(CCCC1)N=C(Nc1nc3ccccc3o1)N2,·,–,·,·
COc1ccc(/C=C/CN2CCC(C(=O)NC(c3ccc(F)cc3)c3ccc4ccccc4n3)CC2)cc1 (centres undefined),18.4µM,·,20.6µM,–
Cc1ccc(-c2nn3c(C)nnc3s2)cc1NC(=O)c1cccs1,–,–,–,–
COc1cc2c(cc1OC)C(c1c(Cl)cccc1Cl)=NCC2,0.26µM,·,0.23µM,–
c1cc2c3c(c1)CCCN3CCC2,–,·,–,–
